Source: PubChem BioAssay (National Center for Advancing Translational Sciences (NCATS))
NPC1 promoter act = activators of NPC1 promoter | Huh7 NPC1 promoter luciferase reporter, 24 h | Potency, µM (top dose mostly 9.22 µM), usual class: activators | actives 2.4% (n = 320,000) | AID 485313; also: nearly all actives have a fitted effect of over 60% in size
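Luminescence read-out of NPC1 promoter-driven luciferase in stably transfected Huh7 cells; compounds delivered in DMSO and left 24 h at 37C, 5% CO2, qHTS titration format.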
Rab9 prom act = activators of Rab9 promoter; Potency, µM (top dose mostly 9.22 µM), usual class: activators; Huh7 Rab9 promoter-luciferase reporter, luminescence, 24 h; AID 485297; actives 2.8% (n = 320,000); also: nearly all actives have a fitted effect of over 60% in size
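Stable Rab9-luc Huh7, 1500 cells/well, 2 h settle; cmpd in DMSO, 24 h, 37 °C/5% CO2; luciferase reagent 10 min RT; luminescence.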
SMN2 splice enh = increases expression of the SMN2 splice variant; HEK293 SMN2-luciferase splicing reporter, luminescence, 30-36 h; Potency, µM (titrated, usually from 46.1 µM), most hits filed as activators; actives 2.8% (n = 210,000); AID 1458; also: nearly all actives have a fitted effect of over 55% in size
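HEK293 cells carry an SMN2 minigene-luciferase reporter in which exon 7 inclusion puts luciferase in frame. Cells were seeded at 2000 cells/well, attached for 10-12 hours, then exposed to compounds for 30-36 hours at 37C before ONE-Glo luminescence.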
ELG1 genotox = inducers of genotoxicity in HEK293T ELG1-luciferase cells | HEK293T ELG1-luciferase reporter, luminescence, 16 h | Potency, µM (titrated, usually from 46 µM), usual class: activators | actives 1.3% (n = 330,000); also: nearly all actives have a fitted effect of over 60% in size
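Cells (2,000/well) expressing the ELG1-luciferase fusion are dosed by pin tool and kept 16 hr at 37 °C, 5% CO2. Signal comes from ONE-Glo luciferase reagent after 30 min at room temperature.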
KinaseGlo FLuc = Kinase-Glo luciferase inhibition (counter-screen); AID 1379; Q27757; Potency, µM (top dose mostly 38.3 µM), hits mostly inhibitors; Kinase-Glo luciferase, ATP luminescence, 8 min; actives 0.28% (n = 200,000); also: nearly all actives have a fitted effect of over 60% in size
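Inhibition of Kinase-Glo luciferase light generation was assessed at 10 uM ATP in pH 7.2 imidazole buffer, with luminescence measured after eight minutes at ambient temperature.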
FLuc modulator = firefly luciferase modulation, counter-screen for miR-21 project | purified FLuc, Km substrates, luminescence inhibition | Potency, µM (highest dose often 57.5 µM), hits mostly inhibitors | actives 6.9% (n = 360,000); also: nearly all actives have a fitted effect of over 55% in size
Target sequence (P08659 whole entry, looked up): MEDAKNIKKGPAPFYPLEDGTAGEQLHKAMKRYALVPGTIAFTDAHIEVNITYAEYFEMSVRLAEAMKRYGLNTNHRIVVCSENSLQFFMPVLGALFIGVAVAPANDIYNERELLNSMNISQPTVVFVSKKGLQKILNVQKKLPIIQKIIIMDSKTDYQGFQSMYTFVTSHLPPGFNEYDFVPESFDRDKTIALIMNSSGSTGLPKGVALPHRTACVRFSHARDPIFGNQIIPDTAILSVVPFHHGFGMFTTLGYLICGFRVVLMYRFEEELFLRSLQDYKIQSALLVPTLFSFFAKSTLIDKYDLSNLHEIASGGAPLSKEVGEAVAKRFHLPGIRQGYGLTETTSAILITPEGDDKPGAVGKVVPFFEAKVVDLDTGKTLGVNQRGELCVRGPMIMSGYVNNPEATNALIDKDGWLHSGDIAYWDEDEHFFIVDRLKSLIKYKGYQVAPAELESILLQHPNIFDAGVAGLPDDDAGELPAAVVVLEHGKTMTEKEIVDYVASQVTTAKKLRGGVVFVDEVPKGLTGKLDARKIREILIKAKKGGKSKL
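Biochemical qHTS of compounds, final roughly 60 µM downward over six points, against 10 nM purified firefly luciferase using Km concentrations of substrates (10 uM D-luciferin, 10 uM ATP) in Tris acetate pH 7.5 buffer; luminescence output.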
A number is an active result; [ ] = dose if it differs, or a comment. An excerpt weighted towards active compounds, which were near 7.5% of everything screened. Calls follow the shape of the dose curve; as a rule, active = well fitted curve in the direction sought with a large enough effect; inconclusive = small, poorly fitted or top-dose-only effect, or another doubt; inactive = no such curve, though single readings can be large; an effect the other way counts as inactive or inconclusive.

`CN(C)c1ccc(C2C3CCCc4ccccc4C3=NN2C)cc1` (stereo not given) gave NPC1 promoter act inconclusive, Rab9 prom act 3.2µM, ELG1 genotox inactive and FLuc modulator 19µM.
Cc1cc(OCC(=O)Nc2ccncc2)ccc1Cl was read as NPC1 promoter act inactive, Rab9 prom act inactive, ELG1 genotox inactive and FLuc modulator inconclusive.
O=C(/C=C/c1cccs1)c1ccc(NC(=O)c2ccccc2F)cc1 was read as NPC1 promoter act inactive, Rab9 prom act inactive, SMN2 splice enh inactive, ELG1 genotox inactive, KinaseGlo FLuc inactive and FLuc modulator 3µM.
`Cc1csc(NC(=O)c2cccn2C)n1` gave NPC1 promoter act 3.5µM, Rab9 prom act 2.2µM, SMN2 splice enh 16µM, ELG1 genotox inconclusive, KinaseGlo FLuc inconclusive and FLuc modulator 8.5µM.
COc1ccc(C(OCCN2CCC[C@@H](C(=O)O)C2)(c2ccc(OC)cc2)c2ccc(OC)cc2)cc1 was read as KinaseGlo FLuc inactive.
`CC(=O)Nc1ccc(SCCCC(=O)c2ccccc2)cc1` gave NPC1 promoter act inconclusive, Rab9 prom act inconclusive, ELG1 genotox inconclusive and FLuc modulator 24µM.
Screening O=C(/C=C/c1ccccc1)c1ccc2c(c1)OCO2 returned NPC1 promoter act inconclusive, Rab9 prom act inconclusive, ELG1 genotox inconclusive and FLuc modulator 2.1µM.
`COc1cccc(NC(=O)Nc2ccc3c(c2)nc(C)n3C)c1` gave NPC1 promoter act 0.708µM, Rab9 prom act 0.708µM, ELG1 genotox inconclusive, KinaseGlo FLuc inconclusive and FLuc modulator 0.953µM.
Cc1c(C(=O)NC2CCCCC2)oc2ccc(F)cc12 was read as NPC1 promoter act inconclusive, Rab9 prom act inconclusive, ELG1 genotox inconclusive and FLuc modulator 12µM.
Cc1ccc(NC(=O)C(=O)NCC(c2ccc3c(c2)OCO3)N2CCN(C)CC2)cc1C (stereo not given) was read as FLuc modulator inactive.
Screening N#C/C(=C/c1ccc(N2CCOCC2)o1)c1ccc(Cl)cc1 returned NPC1 promoter act 3.55µM, Rab9 prom act 2.82µM, SMN2 splice enh inconclusive, ELG1 genotox inconclusive, KinaseGlo FLuc inactive and FLuc modulator 8.49µM.
For CN1CCC[C@@H]1c1cccnc1.O=C(O)c1ccccc1O.O=C([OH2+])c1ccccc1O.O=C([OH2+])c1ccccc1O.O=C([OH2+])c1ccccc1O.[Cu] the results were SMN2 splice enh inactive[9.22 µM] and KinaseGlo FLuc inactive[7.66 µM].
COc1ccc(C(=O)c2coc3ccc(O)cc23)cc1 was read as NPC1 promoter act inconclusive, Rab9 prom act inactive, SMN2 splice enh inconclusive, ELG1 genotox inconclusive, KinaseGlo FLuc inactive and FLuc modulator 1.5µM.
For O=C(c1cccn2c(=O)c3cc(Cl)ccc3nc12)N1CCN(c2ccccc2F)CC1 the results were FLuc modulator inactive.
Screening CC(Cc1ccccn1)NC(=O)c1ccc(OC2CCN(CCc3ccccc3)CC2)cc1 (stereo not given) returned NPC1 promoter act inactive, Rab9 prom act inactive, ELG1 genotox inconclusive and FLuc modulator inconclusive.
`CCOc1ccccc1Oc1ncnc2c1oc1ccccc12` gave FLuc modulator inactive.
Screening Cc1ccc(CN=C2Nc3ccccc3CS2)cc1 returned NPC1 promoter act 0.501µM, Rab9 prom act 0.447µM, SMN2 splice enh 7.94µM, ELG1 genotox 2.59µM, KinaseGlo FLuc inactive and FLuc modulator 0.601µM.
CC(C)(C)c1ccc(-c2nnc3sc(-c4ccccn4)nn23)cc1 was read as NPC1 promoter act inactive, Rab9 prom act inconclusive, SMN2 splice enh inactive, ELG1 genotox inconclusive, KinaseGlo FLuc inactive and FLuc modulator 9.5µM.
Screening CCNc1nc(N)nc(Oc2ccc(C(=O)OC)cc2)n1 returned NPC1 promoter act inconclusive, Rab9 prom act 3.16µM, SMN2 splice enh 25.1µM, ELG1 genotox 11.6µM, KinaseGlo FLuc inactive and FLuc modulator 19µM.
`Cc1c2oc3c(C)ccc(C(=O)NC4C(=O)NC(C(C)C)C(=O)N5CCCC5C(=O)N(C)CC(=O)N(C)C(C(C)C)C(=O)OC4C)c3nc-2c(C(=O)NC2C(=O)NC(C(C)C)C(=O)N3CCCC3C(=O)N(C)CC(=O)N(C)C(C(C)C)C(=O)OC2C)c(N)c1=O` (stereo not given) gave SMN2 splice enh inactive.
`CC(=O)c1cccc(NC(=O)CCCSc2ccccc2)c1` gave NPC1 promoter act inactive, Rab9 prom act inactive, ELG1 genotox inactive and FLuc modulator inconclusive.
For COc1ccccc1/C=N/N1C(=O)c2cccc3cccc(c23)C1=O the results were NPC1 promoter act inactive, Rab9 prom act inactive, SMN2 splice enh inactive, ELG1 genotox inactive, KinaseGlo FLuc inactive and FLuc modulator inactive.
`COC(=O)C1C(=O)C=C(Nc2ccc(F)cc2F)CC1c1ccccc1` (stereo not given) gave NPC1 promoter act inactive, Rab9 prom act inactive, SMN2 splice enh inactive[1.84 µM], ELG1 genotox inactive, KinaseGlo FLuc inactive and FLuc modulator inactive.
Screening COc1ccc(S(=O)(=O)Nc2cc3c(cc2NCc2ccccc2)n(C)c(=O)n3C)cc1 returned SMN2 splice enh 10µM and FLuc modulator 23.9µM.
`O=C(COC(=O)CNC(=O)c1sc2ccccc2c1Cl)NC1CCS(=O)(=O)C1` (stereo not given) gave NPC1 promoter act inactive, Rab9 prom act inactive, ELG1 genotox inactive and FLuc modulator 16.9µM.
O=c1nc(N/N=C/c2c[nH]c3ccccc23)cn[nH]1 was read as NPC1 promoter act 2.5µM, Rab9 prom act 2µM, ELG1 genotox 10µM and FLuc modulator 12µM.
`CC(Oc1ccc(C(=O)NCCc2ccccc2)cc1)C(=O)O` (stereo not given) gave NPC1 promoter act inactive, Rab9 prom act inactive, SMN2 splice enh inactive, ELG1 genotox inactive, KinaseGlo FLuc inactive and FLuc modulator inactive.
`CCCCOc1ccc(-c2nc(-c3cccnc3)no2)cc1` gave NPC1 promoter act 3.5µM, Rab9 prom act 2µM, SMN2 splice enh 13µM, ELG1 genotox 6.5µM, KinaseGlo FLuc inactive and FLuc modulator 4.3µM.
`CCCOc1ncnc2c1[nH]c1ccc(OC)cc12` gave NPC1 promoter act 1.1µM, Rab9 prom act 0.56µM, ELG1 genotox inconclusive and FLuc modulator 2.4µM.
For COc1ccc(C(=O)COC(=O)c2cccc(-n3cnnn3)c2)c(OC)c1 the results were NPC1 promoter act 4µM, Rab9 prom act 3.5µM, ELG1 genotox inconclusive and FLuc modulator 11µM.
`CCOc1ccc(CCNC(=O)c2ccc3c(=O)[nH]c4c(C(=O)NC(C)C)sc(=S)n4c3c2)cc1` gave NPC1 promoter act inactive, Rab9 prom act inactive, ELG1 genotox inactive and FLuc modulator 17µM.
